The record followed here is PubChem BioAssay.

Experiment [1] deals with Plasmodium falciparum Sir2 (PF13_0152, Sir2A). Briefly: Plasmodium falciparum Sir2A binding compounds – biochemical, small-molecule microarray, 635 nm fluorescence, primary screen (AID 1098).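 Further: score merges spot fluorescence intensity with its signal-to-noise ratio.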 Conditions: fluorescence 635 nm, higher = more signal.
The nature of experiment [2]: probe aDKK1 binding to arrayed compounds – biochemical, biotinylated probe, 635/667 nm fluorescence, primary screen (AID 1099).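 Further: score merges 667nm spot fluorescence with signal to noise across triplicate slides.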 Conditions: small-molecule microarray, higher = more signal.
Experiment [3] can be described thus: probe aCHRDL2 binding to arrayed compounds – biochemical, biotinylated probe, 635/667 nm fluorescence, primary screen (AID 1100). Conditions: small-molecule microarray, higher = more signal.
The nature of experiment [4]: change in splice reporter luminescence, either direction, cell-based, HEK293, spliceosome inhibition project, primary screen (AID 1101).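 Further: HEK293 cells carrying a splicing-competent luciferase reporter gene; test concentration not given here.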 Particulars: HEK293 splicing luciferase reporter, 24 h, higher = more signal, called active from +8 up or from −8 down. Background: In a reporter assay the amount or activity of a reporter protein is the signal.
The target of experiment [5] is Fibroblast growth factor 10 (Homo sapiens) (UniProt O15520). The experiment is described as follows: compounds binding fibroblast growth factor 10 – biochemical, small-molecule microarray, 635 nm fluorescence, primary screen (AID 1102). Particulars: FGF10 binding, fluorescence 635 nm, higher = more signal.
Sequence of Fibroblast growth factor 10 (Homo sapiens) (O15520 whole entry, looked up): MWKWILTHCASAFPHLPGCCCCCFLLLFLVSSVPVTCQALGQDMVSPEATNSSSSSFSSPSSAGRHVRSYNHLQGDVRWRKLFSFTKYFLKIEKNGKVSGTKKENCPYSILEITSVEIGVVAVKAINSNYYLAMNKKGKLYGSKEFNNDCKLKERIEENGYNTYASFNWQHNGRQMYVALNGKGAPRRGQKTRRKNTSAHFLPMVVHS
The subject of experiment [6] is glycogen synthase kinase-3 (GSK3A per assay name; protocol says GSK3B). Briefly: compounds binding glycogen synthase kinase-3 – biochemical, small-molecule microarray, 635 nm fluorescence, GSK3A, primary screen (AID 1103). Further: the record names both GSK3A and GSK3B. Particulars: fluorescence 635 nm, higher = more signal.
The target in experiment [7] is Epidermal growth factor receptor (Homo sapiens) (UniProt P00533). Briefly: compounds binding epidermal growth factor receptor – biochemical, small-molecule microarray, 635 nm fluorescence, primary screen (AID 1104).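 Further: score merges 667 nm emission intensity with spot signal to noise over triplicate slides.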 Conditions: EGFR binding, higher = more signal.
Sequence of Epidermal growth factor receptor (Homo sapiens) (P00533 whole entry, looked up): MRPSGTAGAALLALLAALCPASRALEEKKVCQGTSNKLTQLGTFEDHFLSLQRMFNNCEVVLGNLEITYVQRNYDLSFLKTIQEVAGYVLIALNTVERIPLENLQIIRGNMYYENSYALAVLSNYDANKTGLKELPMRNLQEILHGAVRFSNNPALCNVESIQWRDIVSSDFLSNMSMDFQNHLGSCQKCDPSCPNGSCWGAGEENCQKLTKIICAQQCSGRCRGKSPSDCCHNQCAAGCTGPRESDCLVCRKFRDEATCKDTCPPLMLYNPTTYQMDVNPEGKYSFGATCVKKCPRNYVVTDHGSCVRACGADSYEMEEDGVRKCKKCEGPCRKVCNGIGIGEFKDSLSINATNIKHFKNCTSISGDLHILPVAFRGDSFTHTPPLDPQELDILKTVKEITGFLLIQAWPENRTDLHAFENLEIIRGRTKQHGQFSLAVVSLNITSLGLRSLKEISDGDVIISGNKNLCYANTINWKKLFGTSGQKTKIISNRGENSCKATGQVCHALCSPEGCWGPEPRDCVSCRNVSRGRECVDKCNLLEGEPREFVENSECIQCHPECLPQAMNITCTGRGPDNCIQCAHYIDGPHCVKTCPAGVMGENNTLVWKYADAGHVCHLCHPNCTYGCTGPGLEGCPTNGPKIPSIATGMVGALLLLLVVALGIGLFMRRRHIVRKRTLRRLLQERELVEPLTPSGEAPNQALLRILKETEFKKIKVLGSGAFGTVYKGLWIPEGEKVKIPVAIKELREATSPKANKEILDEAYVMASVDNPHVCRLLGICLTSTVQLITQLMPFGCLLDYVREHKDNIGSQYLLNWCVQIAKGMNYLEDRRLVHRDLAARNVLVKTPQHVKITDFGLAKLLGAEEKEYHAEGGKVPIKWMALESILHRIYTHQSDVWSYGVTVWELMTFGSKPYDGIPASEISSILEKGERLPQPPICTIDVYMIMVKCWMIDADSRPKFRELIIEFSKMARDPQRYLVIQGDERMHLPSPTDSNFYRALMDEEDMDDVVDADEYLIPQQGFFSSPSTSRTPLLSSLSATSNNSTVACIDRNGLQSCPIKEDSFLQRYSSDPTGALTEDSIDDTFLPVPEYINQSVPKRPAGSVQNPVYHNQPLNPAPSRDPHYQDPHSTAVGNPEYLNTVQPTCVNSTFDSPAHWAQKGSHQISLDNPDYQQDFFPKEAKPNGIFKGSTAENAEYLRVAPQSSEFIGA
Experiment [8] deals with Follistatin-related protein 3 (Homo sapiens) (UniProt O95633). The experiment is described as follows: compounds binding follistatin-related protein 3 – biochemical, small-molecule microarray, 635 nm fluorescence, primary screen (AID 1105).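 Further: score merges emission near 667 nm and signal to noise per printed spot across three slides.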 Particulars: FSTL3 binding, higher = more signal.
Sequence of Follistatin-related protein 3 (Homo sapiens) (O95633 whole entry, looked up): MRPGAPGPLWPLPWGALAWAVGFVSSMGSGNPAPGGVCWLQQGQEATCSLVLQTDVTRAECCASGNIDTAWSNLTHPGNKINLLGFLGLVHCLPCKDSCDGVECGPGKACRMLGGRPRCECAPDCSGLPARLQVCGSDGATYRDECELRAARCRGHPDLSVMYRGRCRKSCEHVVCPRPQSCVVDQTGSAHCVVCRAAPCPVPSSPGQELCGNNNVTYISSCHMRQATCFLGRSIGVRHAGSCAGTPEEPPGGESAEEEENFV
The target of experiment [9] is Dickkopf-related protein 1 (Homo sapiens) (UniProt O94907). The experiment is described as follows: small molecules binding DKK1 protein – biochemical, small-molecule microarray, 635 nm fluorescence scan, primary screen (AID 1106).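 Further: score merges emission near 667 nm with signal to noise over three replicate slides.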 Conditions: higher = more signal.
Sequence of Dickkopf-related protein 1 (Homo sapiens) (O94907 whole entry, looked up): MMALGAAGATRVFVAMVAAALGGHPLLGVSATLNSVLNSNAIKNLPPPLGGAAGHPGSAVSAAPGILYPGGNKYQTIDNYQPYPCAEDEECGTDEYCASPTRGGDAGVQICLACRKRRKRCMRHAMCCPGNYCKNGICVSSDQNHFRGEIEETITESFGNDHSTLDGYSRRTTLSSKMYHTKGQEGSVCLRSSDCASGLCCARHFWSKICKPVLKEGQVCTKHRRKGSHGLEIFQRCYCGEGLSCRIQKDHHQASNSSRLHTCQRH
The test system of experiment [10] is Inhibin beta A chain (activin A). The experiment is described as follows: small molecules binding activin A – biochemical, small-molecule microarray, 635 nm fluorescence scan, primary screen (AID 1107).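 Further: mouse activin A protein probed at 4.33 µg/mL on printed slides; score merges bound-protein fluorescence near 667 nm with spot signal-to-noise.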 Conditions: INHBA, higher = more signal.
The subject of experiment [11] is Human papillomavirus type 1a protein E7 (residues 44-93). The experiment is described as follows: small molecules binding HPV E7 44-93 – biochemical, small-molecule microarray, residues 44-93, 635 nm fluorescence, primary screen (AID 1108).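 Further: E7 fragment applied at 1 µg/mL in TBST for 1 h at 4 C; score combines spot fluorescence with its signal to noise ratio.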 Particulars: fluorescence 635 nm, higher = more signal.
A short description of experiment [12]: hepatitis C replication reporter changes, two-sided – Huh7 cells, luciferase reporter, HCV replication inhibitor project, primary screen (AID 1109).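 Further: huh7 hepatoma cells harbouring a luciferase neomycin HCV replicon reporter; luciferase luminescence as measure of HCV replicon replication; test concentration not given here.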 Conditions: Huh7 HCV replicon luciferase reporter, 48 h; higher = more signal.
Experiment [13] has as its target Left-right determination factor 2 (Homo sapiens) (UniProt O00292). The experiment is described as follows: small molecules binding LEFTY2 protein – biochemical, small-molecule microarray, 635 nm fluorescence scan, primary screen (AID 1110). Conditions: higher = more signal.
Experiment [14] has as its target Calmodulin-1 (Homo sapiens) (UniProt P0DP23). The experiment is described as follows: small molecules binding calmodulin-1 with EGTA – biochemical, small-molecule microarray, Cy5-labelled CALM1, profiling panel (AID 1111).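 Further: labelled calmodulin applied in Tris saline Tween buffer holding calcium plus EGTA and DTT.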 Particulars: Cy5-CALM1 binding fluorescence, higher = more signal.
Experiment [15] has the same target. Briefly: small molecules binding Ca-loaded calmodulin-1 – biochemical, small-molecule microarray, Cy5-labelled CALM1, plus calcium, artefact control for SMM control-protein annotation, profiling panel (AID 1112).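 Further: score merges spot fluorescence with signal to noise from triplicate slides.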 Particulars: Cy5-CALM1 binding fluorescence, higher = more signal.
Experiment [16] can be described thus: probe aWnt5a binding to arrayed compounds – biochemical, biotinylated probe, 635/667 nm fluorescence, primary screen (AID 1113).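 Further: score merges 667 nm fluorescence intensity with signal-to-noise per printed feature.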 Particulars: small-molecule microarray, higher = more signal.
The nature of experiment [17]: probe aShh binding to arrayed compounds – biochemical, biotinylated probe, 635/667 nm fluorescence, primary screen (AID 1114).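 Further: probe is biotin-labelled aShh protein from a stem cell growth factor screen; measures binding of labelled protein to compounds printed on the slide; score merges feature fluorescence at 667 nm with signal-to-noise.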 Conditions: small-molecule microarray, higher = more signal.
Experiment [18] is described as follows: probe aNog binding to arrayed compounds – biochemical, biotinylated probe, 635/667 nm fluorescence, primary screen (AID 1115).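 Further: probe is biotinylated aNog protein used at 0.15 µg/mL for 1 h at 4 C; z-score combines 667 nm fluorescence of each spot with its signal to noise.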 Conditions: small-molecule microarray, higher = more signal.
In experiment [19] the target is Torsin-1A-interacting protein 1 (Homo sapiens) (UniProt Q5JTV8). Briefly: compound microarray binding of lysate hLAP1 – cell lysate, small-molecule microarray, COS7 lysate, 635/667 nm fluorescence, primary screen (AID 1116). Conditions: 635 nm fluorescence, higher = more signal.
Sequence of Torsin-1A-interacting protein 1 (Homo sapiens) (Q5JTV8 whole entry, looked up): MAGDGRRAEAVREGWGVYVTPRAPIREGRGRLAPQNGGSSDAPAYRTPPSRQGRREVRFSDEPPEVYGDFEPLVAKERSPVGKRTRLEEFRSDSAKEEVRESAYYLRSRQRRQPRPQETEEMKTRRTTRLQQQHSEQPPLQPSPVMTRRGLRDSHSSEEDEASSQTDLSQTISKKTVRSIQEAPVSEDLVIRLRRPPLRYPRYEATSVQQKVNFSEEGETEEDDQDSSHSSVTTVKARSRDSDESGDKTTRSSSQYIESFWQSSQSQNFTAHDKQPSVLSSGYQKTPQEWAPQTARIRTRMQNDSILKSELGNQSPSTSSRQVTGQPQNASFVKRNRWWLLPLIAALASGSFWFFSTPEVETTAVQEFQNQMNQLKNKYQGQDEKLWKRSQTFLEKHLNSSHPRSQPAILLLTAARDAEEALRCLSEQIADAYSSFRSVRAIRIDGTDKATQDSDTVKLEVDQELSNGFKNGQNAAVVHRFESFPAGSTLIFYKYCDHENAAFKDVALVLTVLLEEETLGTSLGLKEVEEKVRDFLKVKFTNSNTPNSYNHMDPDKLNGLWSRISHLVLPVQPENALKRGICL
The target in experiment [20] is Alpha-bungarotoxin (Bungarus multicinctus) (UniProt P60615). Briefly: compounds binding labelled alpha-BTX control protein – biochemical, small-molecule microarray, Alexa647 label, 635/667 nm fluorescence, artefact control for SMM control protein annotation, profiling panel (AID 1117). Particulars: alpha-BTX-A647 binding fluorescence, higher = more signal.
Sequence of Alpha-bungarotoxin (Bungarus multicinctus) (P60615 whole entry, looked up): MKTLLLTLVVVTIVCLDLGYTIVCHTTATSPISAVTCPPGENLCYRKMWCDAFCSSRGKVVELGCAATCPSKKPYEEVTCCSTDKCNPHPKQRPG

Calls of active or inactive are those of the source.

Sequence of Left-right determination factor 2 (Homo sapiens) (O00292 whole entry, looked up): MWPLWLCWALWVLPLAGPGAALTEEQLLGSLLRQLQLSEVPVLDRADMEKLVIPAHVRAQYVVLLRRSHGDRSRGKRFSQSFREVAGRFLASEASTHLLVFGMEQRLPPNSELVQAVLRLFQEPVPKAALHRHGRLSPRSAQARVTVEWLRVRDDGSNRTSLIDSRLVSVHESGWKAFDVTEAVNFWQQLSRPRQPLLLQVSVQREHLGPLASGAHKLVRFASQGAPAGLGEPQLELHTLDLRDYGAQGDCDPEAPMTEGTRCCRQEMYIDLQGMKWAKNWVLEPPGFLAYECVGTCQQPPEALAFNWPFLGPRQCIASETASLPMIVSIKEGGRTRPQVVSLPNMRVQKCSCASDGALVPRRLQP

Consider `COCCOC(=O)N1C(=O)[C@@]2(c3ccccc31)[C@H](C(=O)Nc1nc3ccccc3s1)[C@H]1C(=O)O[C@H](c3ccccc3)[C@H](c3ccccc3)N1[C@@H]2c1ccc(O)cc1`, for which the composite z-score in experiment [1] was found to be 1.05; in [2] it was 0.356; in experiment [3] it was 0.361; in experiment [5] it was 0.998; in [6] it was 1.29; in [7] it was 0.534. In addition, the composite z-score in experiment [8] is 0.775; in experiment [9], 0.709; in experiment [10], 0.927; in experiment [11] it was 1.1; in [13], 1.02; in experiment [14], 1.74. For the same compound, the composite z-score is 1.07 in experiment [15]; 0.0044 in [16]; 0.489 in experiment [17]; 0.134 in [18]; 0.94 in experiment [19]; 2.07 in [20]. The values for the z-score in experiment [4] and in experiment [12] were -1.56 (inactive) and -2.04, respectively.
Turning to `C=CCN1C(=O)[C@@]2(O[C@@H](CCO)[C@H]([Si](C)(C)c3ccc(OC)cc3)[C@H]2C)c2cc(N3C(=O)c4cccc5cccc3c45)ccc21`, the composite z-score was 1 in experiment [1]; -0.0284 in experiment [2]; 0.392 in [3]; 0.102 in experiment [5]; 0.307 in [6]; -0.232 in experiment [7]. For the same compound, the composite z-score in [8] was -0.189; in experiment [9], -0.4; in experiment [10], 0.18; in experiment [11] it was 0.515; in experiment [13], -0.144; in experiment [14] it was 0.965. The composite z-score was 0.734 in [15]; -0.176 in [16]; 0.123 in experiment [17]; 0.272 in experiment [18]; 0.201 in experiment [19]; 1.21 in experiment [20]. In addition, the z-score is -3.45 (inactive) in experiment [4] and -5.15 in experiment [12].
Turning to `NC(=O)NCC#Cc1ccc2c(c1)[C@]1(C(=O)N2)[C@H](c2ccc(OCCO)cc2)N2[C@H](c3ccccc3)[C@H](c3ccccc3)OC(=O)[C@H]2[C@@H]1C(=O)Nc1nc2ccccc2s1`, the composite z-score in experiment [1] is 0.0284; in experiment [2] it was 0.918; in [3], 1.2; in experiment [5], 0.178; in experiment [6], -0.282; in [7] it was -0.345. Also, the composite z-score in experiment [8] is 0.224; in experiment [9], -0.463; in experiment [10], 1.35; in [11] it was -0.107; in experiment [13], -0.64; in [14], 0.728. Besides, the composite z-score in experiment [15] is 0.789; in [16], -0.184; in experiment [17] it was 0.046; in [18] it was 0.339; in experiment [19] it was 0.173; in experiment [20], 1.03. Moreover, the z-score is -1 (inactive) in experiment [4] and -0.495 in experiment [12].
Take `C[N+](C)(C)CCCC[C@@H]1NC(=O)[C@H]2C[C@@H](C(=O)NCCCCCN)[C@@H](c3cccc(OCCO)c3)N2C1=O`: the composite z-score is 1.19 in experiment [1]; 1.23 in experiment [2]; 1.02 in experiment [3]; 0.837 in [5]; 0.985 in [6]; -0.0784 in experiment [7]. The composite z-score was 0.564 in experiment [8]; 0.044 in experiment [9]; 1.63 in experiment [10]; 1.2 in [11]; -1.17 in [13]; 1.3 in experiment [14]. Moreover, the composite z-score amounted to 0.767 in experiment [15]; 0.133 in experiment [16]; 0.302 in experiment [17]; 0.708 in experiment [18]; 1.91 in experiment [19]; 2.15 in experiment [20]. Further, the figures for the z-score in experiment [4] and in [12] were -1.82 (inactive) and -0.295, respectively.
`COCCCNC(=O)[C@@]1(CCS(=O)(=O)c2ccccc2)N=C(c2ccc(OCCCO)cc2)O[C@H]1c1ccccc1CN=[N+]=[N-]`: the composite z-score in experiment [1] turned out to be 1.14; in [2], 1.17; in experiment [3] it was 1.12; in experiment [5], 1.14; in experiment [6] it was 1.31; in experiment [7], 0.184. For the same compound, the composite z-score was 0.847 in experiment [8]; 0.245 in experiment [9]; 1.22 in experiment [10]; 1.13 in experiment [11]; 0.266 in experiment [13]; 2.02 in [14]. Also, the composite z-score turned out to be 0.986 in [15]; 0.183 in experiment [16]; 0.81 in experiment [17]; 0.64 in experiment [18]; 0.732 in [19]; 2.42 in [20]. Besides, the values for the z-score in experiment [4] and in experiment [12] were -0.594 (inactive) and -2.04, respectively.
For `CN1C=C(C(=O)OCCS(C)(=O)=O)C(C(=O)OCCS(C)(=O)=O)=CC(CCCO)=CC1c1cccs1` (stereo not given), the composite z-score in experiment [1] was -0.122; in [2], -0.18; in [3] it was -0.707; in [5] it was 0.395; in [6], 0.891; in experiment [7], 0.56. Besides, the composite z-score in experiment [8] was 0.663; in experiment [9], 0.537; in experiment [10], -0.558; in [11], 0.358; in experiment [13], 0.716; in [14], -0.524. Further, the composite z-score in experiment [15] is -0.676; in experiment [16], -0.0161; in [17] it was -0.0011; in [18] it was -0.036; in experiment [19], 0.151; in experiment [20], -0.515. Also, the figures for the z-score in [4] and in experiment [12] were -0.601 (inactive) and -0.911, respectively.
